Laboratory results as given in PubChem BioAssay AID1159580 (chemical genetic matrix, 2015).
Screen size: about 5,500 compounds; about 2,000 (36%) were called active. Inconclusive results (about 18%) are left out. Rule as the data show it: active = normalized growth mostly below about 0.91 (no sharp cut-off); inconclusive = no clear call, values can overlap the other calls; inactive = mostly above about 0.92. The list shows a part of the results.

Test: chemical genetic growth profiling, strain panel (AID 1159580);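 also: tested at 20 µM; growth read once vehicle control cultures reached saturation at 30 °C; 1 = growth at the plate median or of vehicle wells; lower values mean less growth of the strain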
Details: S. cerevisiae deletion strains, growth OD

Measured: normalized growth

COc1cc2c(cc1OC)-c1c(oc3cc(O)cc(O)c3c1=O)CO2
inactive: locus YAL021C, strain ccr4, active compounds read low 1.02 | locus YAL026C, strain drs2, active compounds read low 1.01 | locus YAL030W, strain snc1, active compounds read low 1.01 | locus YBL061C, strain skt5, active compounds read low 1.01 | locus YBR009C, strain hhf1, active compounds read low 1.02 | locus YBR023C, strain chs3, active compounds read low 1.02 | locus YBR171W, strain sec66, active compounds read low 1.03 | locus YBR231C, strain swc5, active compounds read low 1.02 | locus YBR279W, strain paf1, active compounds read low 1.02 | locus YCL011C, strain gbp2, active compounds read low 1.01 | locus YCL016C, strain dcc1, active compounds read low 1.02 | locus YCL061C, strain MRC1, active compounds read low 1.01 | locus YCL069W, strain vba3, active compounds read low 1.01 | locus YCR088W, strain abp1, active compounds read low 1.02 | locus YDL005C, strain med2, active compounds read low 1.04 | locus YDL040C, strain nat1, active compounds read low 1.01 | locus YDR001C, strain nth1, active compounds read low 1.01 | locus YDR069C, strain doa4, active compounds read low 1.02 | locus YDR137W, strain rgp1, active compounds read low 1 | locus YDR159W, strain sac3, active compounds read low 1.04 | locus YDR195W, strain ref2 1.04 | locus YDR297W, strain sur2, active compounds read low 1.02 | locus YDR334W, strain swr1, active compounds read low 1.01 | locus YDR335W, strain msn5, active compounds read low 1.03 | locus YDR392W, strain spt3, active compounds read low 1.01 | locus YEL003W, strain gim4, active compounds read low 1.02 | locus YEL037C, strain rad23, active compounds read low 1.01 | locus YEL061C, strain CIN8 (second series), active compounds read low 1.01 | locus YER015W, strain faa2, active compounds read low 1.02 | locus YER016W, strain bim1, active compounds read low 1.01 | locus YER111C, strain swi4, active compounds read low 1.03 | locus YER155C, strain BEM2 (second series), active compounds read low 1.03 | locus YFR010W, strain ubp6, active compounds read low 1.02 | locus YGL167C, strain pmr1, active compounds read low 1.02 | locus YGL173C, strain kem1, active compounds read low 1.03 | locus YGL227W, strain vid30, active compounds read low 1.03 | locus YGL240W, strain doc1, active compounds read low 1.02 | locus YGL253W, strain hxk2, active compounds read low 1.02 | locus YHR013C, strain ard1, active compounds read low 1.01 | locus YHR027C, strain rpn1, active compounds read low 1.03 | locus YHR030C, strain SLT2, active compounds read low 1.05 | locus YHR079C, strain IRE1, active compounds read low 1.04 | locus YHR142W, strain chs7, active compounds read low 1.01 | locus YJL092W, strain hpr5, active compounds read low 1.02 | locus YJL095W, strain BCK1 (second series), active compounds read low 1.01 | locus YJL095W, strain BCK1, active compounds read low 1.05 | locus YJL115W, strain asf1, active compounds read low 1.01 | locus YJL129C, strain trk1, active compounds read low 1.03 | locus YJL154C, strain vps35, active compounds read low 1.02 | locus YJL164C, strain tpk1, active compounds read low 0.995 | locus YJL166W, strain qcr8, active compounds read low 1.01 | locus YJL187C, strain SWE1, active compounds read low 1.02 | locus YJR066W, strain TOR1, active compounds read low 0.999 | locus YKL160W, strain elf1, active compounds read low 1.02 | locus YKR026C, strain gcn3, active compounds read low 1.02 | locus YKR091W, strain srl3, active compounds read low 1.02 | locus YLL001W, strain dnm1, active compounds read low 1.02 | locus YLL026W, active compounds read low 1.01 | locus YLL041C, strain sdh2, active compounds read low 0.973 | locus YLR027C, strain aat2, active compounds read low 1.01 | locus YLR113W, strain HOG1, active compounds read low 1.08 | locus YLR221C, strain rsa3, active compounds read low 1.02 | locus YLR258W, strain gsy2, active compounds read low 1.02 | locus YLR262C, strain YPT6 (second series), active compounds read low 1.01 | locus YLR320W, strain mms22, active compounds read low 1.03 | locus YLR342W, strain FKS1, active compounds read low 1.02 | locus YLR357W, strain rsc2, active compounds read low 1.01 | locus YLR370C, strain arc18, active compounds read low 1.02 | locus YLR384C, strain iki3, active compounds read low 1.03 | locus YML120C, strain ndi1, active compounds read low 1.01 | locus YMR058W, strain fet3, active compounds read low 1.02 | locus YMR125W, strain sto1, active compounds read low 1.02 | locus YMR129W, active compounds read low 1.02 | locus YMR205C, strain PFK2, active compounds read low 1.02 | locus YMR231W, strain pep5, active compounds read low 1.02 | locus YNL071W, strain lat1, active compounds read low 1.01 | locus YNL183C, strain NPR1, active compounds read low 0.988 | locus YNL209W, strain ssb2, active compounds read low 1.02 | locus YNL248C, strain rpa49, active compounds read low 1.02 | locus YNL322C, strain KRE1 (second series), active compounds read low 1.02 | locus YNR049C, strain mso1, active compounds read low 1.02 | locus YOR001W, strain rrp6, active compounds read low 1.04 | locus YOR070C, strain gyp1, active compounds read low 1.02 | locus YOR080W, strain dia2, active compounds read low 1.02 | locus YOR083W, strain WHI5, active compounds read low 1 | locus YOR106W, strain vam3, active compounds read low 1.05 | locus YOR231W, strain MKK1, active compounds read low 1.05 | locus YOR265W, strain rbl2, active compounds read low 1.01 | locus YOR270C, strain vph1, active compounds read low 1.02 | locus YOR290C, strain snf2, active compounds read low 1.02 | locus YPL051W, strain arl3, active compounds read low 1 | locus YPL078C, strain atp4, active compounds read low 1.02 | locus YPL106C, strain sse1, active compounds read low 1.02 | locus YPL240C, strain hsp82, active compounds read low 1.02 | locus YPL256C, strain CLN2, active compounds read low 1.05
